Where “and” joins values, the source holds several entries; their conditions need not be identical. Equal values may be shown once. Results filed as inconclusive are left out. Calls of active or inactive are those of the source. Calls come from the whole dose curve; as a rule, active = well fitted curve in the direction sought with a large enough effect; inconclusive = small, poorly fitted or top-dose-only effect, or another doubt; inactive = no such curve, though single readings can be large or run the other way.
Assay: qHTS Assay for Identifying Gametocytocidal Compounds (AID 743244);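 note: actives lower the fluorescent signal which means gametocytes are killed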
Details: P. falciparum 3D7 stage III-V gametocytes, alamarBlue, 72 h; max response: hits give low values
In short: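 Using 20,000 stage III–V 3D7 gametocytes per well, compounds were incubated 72 h under 37 °C/5% CO2. Viability was then assessed by 24 h alamarBlue reduction, measured fluorometrically at 525/598 nm.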
% is set by controls: 0 for no effect and ±100 for the full control effect.

SMILES	max response
OCCN1CCN(CC/C=C2/c3ccccc3Sc3ccc(Cl)cc32)CC1	-5.02% (inactive)
CC(=O)N=c1sc(S(N)(=O)=O)nn1C	3.69% (inactive)
C=CCOc1ccc(CC(=O)O)cc1Cl	22.7% (inactive)
CCCCC(CC)CCC(CC(C)C)OS(=O)(=O)O (centres undefined)	17.4% (inactive) and 3.69% (inactive)
CC(=O)[O][Al][O]C(C)=O	-11.1% (inactive)
CO/N=C(\C(=O)N[C@@H]1C(=O)N2C(C(=O)[O-])=C(C[n+]3cccc4c3CCC4)CS[C@H]12)c1csc(N)n1	15.5% (inactive)
CCCCCCCCCCCC(=O)N(CCO)CCO	11.9% (inactive)
Cc1cc(O)c2c(c1)O[C@@]1(C)CC[C@H]3C(C)(C)CCCC34CO[C@@H]2[C@H]41 (some centres undefined)	20.1% (inactive)
NC(=O)OC[C@@H]1[C@H](NC(=O)/C(=N\OCC(=O)O)c2csc(N)n2)C(=O)N1S(=O)(=O)O	-1.55% (inactive)
Cc1ccc(S(=O)(=O)NC(=O)N[C@@H](C)Cc2ccccc2)cc1	23.6% (inactive)
CCN(CC)CCC(=O)N1c2ccccc2Sc2ccc(C(F)(F)F)cc21	-16% (inactive)
CCOC(=O)[C@@H](N)CS	0.746% (inactive)
CC(C)CN(C[C@@H](OP(=O)(O)O)[C@H](Cc1ccccc1)NC(=O)O[C@H]1CCOC1)S(=O)(=O)c1ccc(N)cc1	-7.76% (inactive)
N=C(N)c1ccc(/C=C/c2ccc(C(=N)N)cc2O)cc1	21.7% (inactive)
NC(=O)c1ccc[n+]([C@@H]2O[C@H](COP(=O)([O-])OP(=O)(O)OC[C@H]3O[C@@H](n4cnc5c(N)ncnc54)[C@H](O)[C@@H]3O)[C@@H](O)[C@H]2O)c1	2.6% (inactive)
COc1cc2c(cc1OC)[C@@H](Cc1cc(OC)c(OC)c(OC)c1)[N+](C)(CCCOC(=O)CC/C=C/CCC(=O)OCCC[N+]1(C)CCc3cc(OC)c(OC)cc3[C@H]1Cc1cc(OC)c(OC)c(OC)c1)CC2 (some centres undefined)	7.25% (inactive) and 6.59% (inactive)
CC(O)[C@@H]1NC(=O)[C@H](Cc2ccccc2)NC(=O)[C@H](C(C)O)NC(=O)[C@H](CCCCN)NC(=O)[C@H](Cc2c[nH]c3ccccc23)NC(=O)[C@H](Cc2ccccc2)NC(=O)[C@H](Cc2ccccc2)NC(=O)[C@H](CC(N)=O)NC(=O)[C@H](CCCCN)NC(=O)[C@@H](NC(=O)CNC(=O)[C@H](C)N)CSSC[C@@H](C(=O)O)NC(=O)[C@H](CO)NC1=O (some centres undefined)	1.43% (inactive)
Nc1nc(=O)n([C@@H]2CS[C@H](CO)O2)cc1F	4.32% (inactive)
CC1CC(OC(=O)C(O)c2ccccc2)CC(C)(C)C1 (centres undefined)	25% (inactive)
CC(=O)Nc1ccc(OC(C)=O)cc1	-5.2% (inactive)
C[C@@H]1C[C@H]2[C@@H]3CCC4=CC(=O)C=C[C@]4(C)[C@@]3(F)[C@@H](O)C[C@]2(C)[C@@]1(O)C(=O)COC(=O)c1cccc(S(=O)(=O)O)c1	12.5% (inactive)
CCC(C)[C@@H](N)C(=O)O (some centres undefined)	-1.27% (inactive)
O=C1[O][Bi][O]c2ccccc21	14.5% (inactive)
CCOC(=O)c1c[nH]c2cc(OCC(C)C)c(OCC(C)C)cc2c1=O	-10.7% (inactive)

Source: PubChem BioAssay (NCATS)
